Test results from PubChem BioAssay (EPA / NIEHS).
The source made the active and inactive calls. Rule for the calls: active = hit-call score of the fitted dose curve at least 0.9, where 1 is the maximum; inactive = score below 0.9.

Experiments:
Settings in all cases: mRNA level, 48 h; actives raise or lower the signal
[1] = read-out: Lipoprotein lipase (LPL), LPL (gene 4023); test: LTEA_HepaRG_LPL: Life Technologies and Expression Analysis (LTEA) Assay for Lipoprotein lipase (LPL) using HepaRG (AID 2283515)
Summary of the method: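 Differentiated HepaRG cells, plated 48 h, then exposed 48 h in serum-free induction medium to 8 concentrations (top 100 uM, half-log steps) in 0.5% DMSO, duplicate. LPL mRNA measured by qRT-PCR, normalized to ACTB, GAPDH and POLR2A.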

[2] = read-out: MicroRNA 122 (MIR122), gene 406906; test: LTEA_HepaRG_MIR122: Life Technologies and Expression Analysis (LTEA) Assay for MicroRNA 122 (MIR122) using HepaRG (AID 2283516); note: the transcript read is the microRNA miR-122
Summary of the method: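 Differentiated human HepaRG cells in serum-free induction medium exposed 48 h to 8 half-log concentrations from 100 uM in 0.5% DMSO, duplicate. MIR122 quantified by Fluidigm TaqMan qRT-PCR, normalised to ACTB, GAPDH, POLR2A; fold change fitted bidirectionally versus DMSO.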

[3] = read-out: matrix metalloproteinase-10 (MMP10), MMP10 (gene 4319); test: LTEA_HepaRG_MMP10: Life Technologies and Expression Analysis (LTEA) Assay for matrix metalloproteinase-10 (MMP10) using HepaRG (AID 2283517)
Summary of the method: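 Differentiated HepaRG cells in serum-free induction medium exposed 48 h in duplicate to 8-point half-log series up to 100 uM in 0.5% DMSO. mRNA quantified by qRT-PCR, normalised to ACTB, GAPDH, POLR2A; bidirectional fit versus DMSO.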

MYC, MYC (gene 4609) = test: LTEA_HepaRG_MYC: Life Technologies and Expression Analysis (LTEA) Assay for MYC using HepaRG (AID 2283518)
Summary of the method: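 Differentiated human HepaRG cells, plated 48 h then switched to serum-free induction medium, were exposed in duplicate for 48 h to 8-point half-log series up to 100 uM in 0.5% DMSO. MYC mRNA measured by qRT-PCR, normalized to ACTB/GAPDH/POLR2A.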

[4] = read-out: matrix metalloproteinase-3 (MMP3), MMP3 (gene 4314); test: LTEA_HepaRG_MMP3: Life Technologies and Expression Analysis (LTEA) Assay for matrix metalloproteinase-3 (MMP3) using HepaRG (AID 2283519)
Summary of the method: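 HepaRG cells (~100,000/well) in serum-free induction medium were dosed in duplicate for 48 h with an 8-point half-log series from 100 uM, 0.5% DMSO. MMP3 mRNA was quantified by Fluidigm TaqMan qRT-PCR, normalized to three housekeeping genes.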

[5] = read-out: Paternally Expressed 10 (PEG10), PEG10 (gene 23089); test: LTEA_HepaRG_PEG10: Life Technologies and Expression Analysis (LTEA) Assay for Paternally Expressed 10 (PEG10) using HepaRG (AID 2283520)
Summary of the method: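 Differentiated HepaRG cells exposed 48 h in serum-free induction medium to eight half-log concentrations topping at 100 uM, 0.5% DMSO, in duplicate. PEG10 mRNA quantified by TaqMan qRT-PCR, normalized to ACTB, GAPDH and POLR2A; bidirectional fit versus DMSO.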

[6] = read-out: Nuclear factor NF-kappa-B p105 subunit (Homo sapiens) (UniProt P19838); test: LTEA_HepaRG_NFKB1: Life Technologies and Expression Analysis (LTEA) Assay for Nuclear Factor Kappa B Subunit 1 (NFKB1) using HepaRG (AID 2283521);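 note: TaqMan qRT-PCR transcript normalised to ACTB GAPDH and POLR2A housekeeping genes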
Summary of the method: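 Differentiated human HepaRG cells in serum-free induction medium with 0.5% DMSO were exposed for 48 h to eight half-log concentrations, top 100 uM, in duplicate. NFKB1 mRNA measured by Fluidigm TaqMan qRT-PCR, normalised to ACTB, GAPDH and POLR2A; bidirectional fit versus DMSO.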

[7] = read-out: Protein phosphatase 2A (PPP2R4), PTPA (gene 5524); test: LTEA_HepaRG_PPP2R4: Life Technologies and Expression Analysis (LTEA) Assay for Protein phosphatase 2A (PPP2R4) using HepaRG (AID 2283522)
Summary of the method: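 Differentiated human HepaRG cells in serum-free induction medium were exposed 48 h to 8 concentrations (top 100 µM, half-log steps, duplicate) in 0.5% DMSO. PPP2R4 mRNA was measured by TaqMan qRT-PCR, normalised to ACTB, GAPDH and POLR2A, and fitted bidirectionally versus DMSO.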

[8] = read-out: Phosphatase and tensin (PTEN), PTEN (gene 5728); test: LTEA_HepaRG_PTEN: Life Technologies and Expression Analysis (LTEA) Assay for Phosphatase and tensin (PTEN) using HepaRG (AID 2283523)
Summary of the method: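 HepaRG cells, 48 h after plating, exposed in duplicate for 48 h in serum-free induction medium to 8 half-log concentrations up to 100 uM (0.5% DMSO). PTEN mRNA by qRT-PCR, normalized to ACTB, GAPDH, POLR2A; bidirectional fit versus DMSO.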

[9] = read-out: solute carrier (SLC22A1), SLC22A1 (gene 6580); test: LTEA_HepaRG_SLC22A1: Life Technologies and Expression Analysis (LTEA) Assay for solute carrier (SLC22A1) using HepaRG (AID 2283524)
Summary of the method: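 Differentiated human HepaRG cells in serum-free induction medium, exposed 48 h in duplicate to 8-point half-log series from 100 µM top in 0.5% DMSO. SLC22A1 mRNA by TaqMan qRT-PCR normalized to ACTB, GAPDH, POLR2A; bidirectional fit versus DMSO.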

[10] = read-out: Pyruvate Dehydrogenase Kinase 4 (PDK4), PDK4 (gene 5166); test: LTEA_HepaRG_PDK4: Life Technologies and Expression Analysis (LTEA) Assay for Pyruvate Dehydrogenase Kinase 4 (PDK4) using HepaRG (AID 2283525)
Summary of the method: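 HepaRG cells plated 48 h, then switched to serum-free induction medium and exposed in duplicate for 48 h to 8 half-log concentrations from 100 uM in 0.5% DMSO. PDK4 mRNA measured by qRT-PCR, normalized to ACTB, GAPDH and POLR2A; bidirectional fit versus DMSO.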

[11] = read-out: NAD(P)H dehydrogenase [quinone] 1 (NQO1), NQO1 (gene 1728); test: LTEA_HepaRG_NQO1: Life Technologies and Expression Analysis (LTEA) Assay for NAD(P)H dehydrogenase [quinone] 1 (NQO1) using HepaRG (AID 2283526)
Summary of the method: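 Differentiated human HepaRG cells in serum-free induction medium, dosed in duplicate for 48 h at 8 half-log concentrations up to 100 uM in 0.5% DMSO. NQO1 mRNA by qRT-PCR normalized to ACTB, GAPDH, POLR2A; bidirectional fit versus DMSO baseline.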

[12] = read-out: Nuclear factor erythroid 2-related factor 2 (Homo sapiens) (UniProt Q16236); test: LTEA_HepaRG_NFE2L2: Life Technologies and Expression Analysis (LTEA) Assay for Nuclear factor erythroid 2-related factor 2 (NFE2L2) Transcription Factor using HepaRG (AID 2283527);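 note: TaqMan qRT-PCR transcript level normalised to ACTB GAPDH and POLR2A housekeeping genes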
Summary of the method: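 Differentiated human HepaRG cells, serum-free induction medium, exposed 48 h in duplicate to eight half-log concentrations up to 100 uM in 0.5% DMSO. NFE2L2 mRNA by Fluidigm TaqMan qRT-PCR, normalised to ACTB, GAPDH, POLR2A; bidirectional change versus DMSO.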

[13] = read-out: succinate dehydrogenase complex iron sulfur subunit B (SDHB), SDHB (gene 6390); test: LTEA_HepaRG_SDHB: Life Technologies and Expression Analysis (LTEA) Assay for succinate dehydrogenase complex iron sulfur subunit B (SDHB) using HepaRG (AID 2283528)
Summary of the method: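 HepaRG cells (~100,000/well, plated 48 h) exposed in duplicate for 48 h in serum-free induction medium to 8-point half-log series from 100 uM in 0.5% DMSO; mRNA by qRT-PCR normalised to ACTB, GAPDH, POLR2A; bidirectional fit versus DMSO.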

[14] = read-out: Signal transducer and activator of transcription 3 (Homo sapiens) (UniProt P40763); test: LTEA_HepaRG_STAT3: Life Technologies and Expression Analysis (LTEA) Assay for Signal transducer and activator of transcription (STAT3) using HepaRG (AID 2283529)
Summary of the method: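 Differentiated HepaRG cells, serum-free induction medium, dosed 48 h in duplicate, 8 half-log concentrations from 100 uM in 0.5% DMSO. STAT3 mRNA by qRT-PCR, normalised to ACTB, GAPDH, POLR2A; bidirectional fit versus DMSO.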

[15] = read-out: solute carrier (SLCO1B1), SLCO1B1 (gene 10599); test: LTEA_HepaRG_SLCO1B1: Life Technologies and Expression Analysis (LTEA) Assay for solute carrier (SLCO1B1) using HepaRG (AID 2283530)
Summary of the method: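 Differentiated human HepaRG cells, plated 48 h, switched to serum-free induction medium and exposed in duplicate for 48 h to 8 half-log concentrations (top 100 uM) in 0.5% DMSO. SLCO1B1 mRNA by TaqMan qRT-PCR, normalized to ACTB/GAPDH/POLR2A.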

[16] = read-out: sulfotransferase 2A1 (SULT2A1), SULT2A1 (gene 6822); test: LTEA_HepaRG_SULT2A1: Life Technologies and Expression Analysis (LTEA) Assay for sulfotransferase 2A1 (SULT2A1) using HepaRG (AID 2283531)
Summary of the method: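 Differentiated human HepaRG cells in serum-free induction medium were exposed for 48 h to eight half-log concentrations (top 100 uM, 0.5% DMSO). SULT2A1 mRNA was measured by qRT-PCR, normalized to ACTB, GAPDH and POLR2A, and fitted bidirectionally against DMSO.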

[17] = read-out: Transforming Growth Factor (TGFA), TGFA (gene 7039); test: LTEA_HepaRG_TGFA: Life Technologies and Expression Analysis (LTEA) Assay for Transforming Growth Factor (TGFA) using HepaRG (AID 2283532)
Summary of the method: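 Differentiated HepaRG cells exposed 48 hours in serum-free induction medium, 0.5% DMSO vehicle, 8-point half-log series from 100 uM, in duplicate. TGFA mRNA by TaqMan qRT-PCR, normalised to ACTB, GAPDH, POLR2A; bidirectional fit versus DMSO.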

[18] = read-out: Transforming Growth Factor (TGFB1), TGFB1 (gene 7040); test: LTEA_HepaRG_TGFB1: Life Technologies and Expression Analysis (LTEA) Assay for Transforming Growth Factor (TGFB1) Transporter using HepaRG (AID 2283533)
Summary of the method: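 Differentiated human HepaRG cells in serum-free induction medium were exposed in duplicate for 48 h to eight concentrations (top 100 uM, half-log steps, 0.5% DMSO). TGFB1 mRNA was quantified by qRT-PCR, normalized to ACTB, GAPDH, POLR2A, and fitted bidirectionally against DMSO.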

TIMP1, TIMP1 (gene 7076) = test: LTEA_HepaRG_TIMP1: Life Technologies and Expression Analysis (LTEA) Assay for TIMP1 using HepaRG (AID 2283534);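 note: TaqMan qRT-PCR signal normalized to ACTB GAPDH and POLR2A housekeeping genes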
Summary of the method: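 Differentiated human HepaRG cells in serum-free induction medium were exposed 48 h to chemicals (8 half-log concentrations, top 100 uM, 0.5% DMSO). TIMP1 mRNA was quantified by TaqMan qRT-PCR, normalized to ACTB/GAPDH/POLR2A; bidirectional fit versus DMSO.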

Measured: outcome

Chain of Nuclear factor erythroid 2-related factor 2 (Homo sapiens) (Q16236 whole entry, looked up): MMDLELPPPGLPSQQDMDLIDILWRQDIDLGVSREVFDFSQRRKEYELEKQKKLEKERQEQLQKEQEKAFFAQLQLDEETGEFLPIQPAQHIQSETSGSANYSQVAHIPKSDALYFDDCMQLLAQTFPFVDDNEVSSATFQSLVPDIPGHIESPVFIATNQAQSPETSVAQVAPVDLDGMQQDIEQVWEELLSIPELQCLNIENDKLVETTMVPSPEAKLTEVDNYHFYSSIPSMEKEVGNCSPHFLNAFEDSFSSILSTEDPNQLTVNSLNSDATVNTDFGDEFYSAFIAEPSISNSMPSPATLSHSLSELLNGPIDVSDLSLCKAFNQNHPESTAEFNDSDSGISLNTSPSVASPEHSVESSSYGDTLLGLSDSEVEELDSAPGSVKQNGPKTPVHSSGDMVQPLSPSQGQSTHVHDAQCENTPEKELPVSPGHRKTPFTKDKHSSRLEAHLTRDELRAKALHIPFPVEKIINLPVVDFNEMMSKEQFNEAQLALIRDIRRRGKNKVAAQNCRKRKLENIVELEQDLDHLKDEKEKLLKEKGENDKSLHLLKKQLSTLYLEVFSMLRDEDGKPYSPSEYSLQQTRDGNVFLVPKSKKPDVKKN
Chain of Signal transducer and activator of transcription 3 (Homo sapiens) (P40763 whole entry, looked up): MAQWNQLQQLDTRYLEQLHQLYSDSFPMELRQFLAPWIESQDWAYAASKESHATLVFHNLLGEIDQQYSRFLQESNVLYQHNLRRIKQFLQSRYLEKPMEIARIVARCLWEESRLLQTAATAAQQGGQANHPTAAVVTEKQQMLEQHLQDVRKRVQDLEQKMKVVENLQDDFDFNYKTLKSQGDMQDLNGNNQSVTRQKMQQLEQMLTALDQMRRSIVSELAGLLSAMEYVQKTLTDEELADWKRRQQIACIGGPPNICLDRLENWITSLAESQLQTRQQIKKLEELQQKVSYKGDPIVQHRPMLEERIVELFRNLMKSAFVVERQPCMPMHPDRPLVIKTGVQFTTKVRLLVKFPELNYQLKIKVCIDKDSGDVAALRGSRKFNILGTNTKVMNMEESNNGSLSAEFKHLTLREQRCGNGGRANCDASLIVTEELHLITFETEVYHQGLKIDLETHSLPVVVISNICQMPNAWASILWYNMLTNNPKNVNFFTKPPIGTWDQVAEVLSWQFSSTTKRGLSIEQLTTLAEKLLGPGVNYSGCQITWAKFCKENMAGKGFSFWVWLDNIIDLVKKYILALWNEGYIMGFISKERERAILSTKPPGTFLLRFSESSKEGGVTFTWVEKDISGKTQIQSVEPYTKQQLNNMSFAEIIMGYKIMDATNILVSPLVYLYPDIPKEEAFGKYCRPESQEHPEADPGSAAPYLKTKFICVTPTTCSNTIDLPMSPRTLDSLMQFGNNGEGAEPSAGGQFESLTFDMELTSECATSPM
Chain of Nuclear factor NF-kappa-B p105 subunit (Homo sapiens) (P19838 whole entry, looked up): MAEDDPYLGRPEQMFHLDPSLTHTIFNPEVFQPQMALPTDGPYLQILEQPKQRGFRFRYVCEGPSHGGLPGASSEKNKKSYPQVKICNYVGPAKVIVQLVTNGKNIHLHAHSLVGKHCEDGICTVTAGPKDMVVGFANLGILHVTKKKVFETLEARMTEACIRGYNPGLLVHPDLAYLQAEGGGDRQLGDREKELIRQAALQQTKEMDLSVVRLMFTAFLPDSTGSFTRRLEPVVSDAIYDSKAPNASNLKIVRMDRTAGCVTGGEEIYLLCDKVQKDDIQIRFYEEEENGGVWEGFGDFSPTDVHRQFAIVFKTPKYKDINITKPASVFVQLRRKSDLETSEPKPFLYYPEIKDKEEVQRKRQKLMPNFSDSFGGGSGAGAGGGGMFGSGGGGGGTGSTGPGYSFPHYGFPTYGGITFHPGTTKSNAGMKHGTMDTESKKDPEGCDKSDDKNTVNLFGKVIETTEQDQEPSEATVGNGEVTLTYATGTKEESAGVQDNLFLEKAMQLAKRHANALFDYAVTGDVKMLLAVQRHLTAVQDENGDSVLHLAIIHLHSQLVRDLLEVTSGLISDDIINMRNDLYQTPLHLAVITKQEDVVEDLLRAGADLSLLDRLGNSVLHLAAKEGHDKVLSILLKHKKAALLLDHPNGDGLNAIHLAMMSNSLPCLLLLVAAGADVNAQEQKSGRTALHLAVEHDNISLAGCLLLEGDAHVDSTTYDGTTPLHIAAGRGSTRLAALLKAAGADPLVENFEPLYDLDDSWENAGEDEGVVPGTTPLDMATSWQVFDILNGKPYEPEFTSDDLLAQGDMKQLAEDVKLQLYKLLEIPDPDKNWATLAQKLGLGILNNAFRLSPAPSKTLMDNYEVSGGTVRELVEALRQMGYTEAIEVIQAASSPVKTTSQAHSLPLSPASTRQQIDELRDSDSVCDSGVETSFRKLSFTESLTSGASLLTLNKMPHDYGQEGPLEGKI

CNC(=O)ON=CC(C)(C)SC
inactive: [1] | [2] | [3] | MYC, MYC (gene 4609) | [4] | [5] | [6] | [7] | [8] | [9] | [10] | [11] | [12] | [13] | [14] | [15] | [16] | [17] | [18] | TIMP1, TIMP1 (gene 7076)

CCON=C(CC)C1=C(O)CC(c2c(C)cc(C)cc2C)CC1=O (stereo not given)
inactive: [1] | [2] | [3] | MYC, MYC (gene 4609) | [4] | [5] | [6] | [7] | [8] | [9] | [10] | [11] | [12] | [13] | [14] | [15] | [16] | [17] | [18] | TIMP1, TIMP1 (gene 7076)
